Experiment [1] concerns the target Calcium and integrin-binding protein 1 (Homo sapiens) (UniProt Q99828). The experiment in a line: Primary qHTS for Identification of Calcium Integrin Binding Protein 1 (CIB1) Competitor (AID 1508620). Further: top concentration of the series differs between compounds. In short, it runs like this:
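CIB1-GST (1 uM final) and compound incubated 15 min at room temperature before adding FITC-alphaIIb peptide tracer (100 nM final). Competition for binding read by fluorescence polarization (ex 480, em 540) after another 15 min at room temperature.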

The nature of experiment [2]: Primary qHTS for small molecule stabilizers of the endoplasmic reticulum resident proteome: Secreted ER Calcium Modulated Protein (SERCaMP) assay (AID 1508630). In short, it runs like this:
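GLuc-SERCaMP-expressing SH-SY5Y cells, pretreated 16 h with compound, are challenged with thapsigargin to empty ER calcium stores; after 4 h, coelenterazine is added directly to the medium and luminescence is imaged.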
Background: In qHTS, concentration-response curves come from the screen itself.

The target of experiment [3] is Protein phosphatase 1D (Homo sapiens) (UniProt O15297). The experiment in a line: RapidFire Mass Spectrometry qHTS Assay for Modulators of WT P53-Induced Phosphatase 1 (WIP1) (AID 1347424).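 Further: amount of dephosphorylated VEPPL-S-QETFS peptide product formed by WIP1; series mostly up to about 63 µM.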 In short, it runs like this:
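10 nM WIP1 + cpd, 1 h RT; + 2 uM VEPPL-pS-QETFS, 5 min RT; stop 0.5% formic acid; labelled product standard 1 uM; RapidFire MS. Buffer 50 mM Tris pH 7.5, 30 mM MgCl2, 1 mM TCEP.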

The target is the same in experiment [4]. The experiment in a line: Rhodamine-PBP qHTS Assay for Modulators of WT P53-Induced Phosphatase 1 (WIP1) (AID 1347425). In short, it runs like this:
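The read-out is the change in Rhodamine-PBP fluorescence (f1 - f0, ex 525/em 598 nm) as Pi is released, read each minute for 11 min. Final reaction: 5 nM WIP1, 10 uM phosphopeptide VEPPL-pS-QETFS, 10 uM Rh-PBP, 50 mM Tris-HCl pH 7.5, 30 mM MgCl2. Compound was preincubated with enzyme for 1 hour at room temperature.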

Experiment [5] in a line: Primary qHTS for inhibitors of La Crosse Virus (LACV) - induced cell death in SH-SY5Y cells (AID 1508616).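 Further: top concentration of the series differs between compounds; higher means more rescue of cells from virus-induced death.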 In short, it runs like this:
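Readout was luminescence from ATPLite 1step added after a 6-day LACV infection (0.01 MOI) of SH-SY5Y cells that had received pin-transferred compound 24 hr after seeding.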

The nature of experiment [6]: Counterscreen qHTS for small molecule stabilizers of the endoplasmic reticulum resident proteome: GLuc-NoTag assay (AID 1508627).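 Further: SH-SY5Y cells given compound then 100 nM thapsigargin to empty ER calcium; series mostly up to about 76 µM.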 The essentials: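 Luminescence of Gaussia luciferase secreted into the medium (coelenterazine, 0.07x final, unlysed cells) was the read-out. Human SH-SY5Y neuroblastoma cells constitutively secreting untagged GLuc received compound for 19 h, then 100 nM thapsigargin for 4 h.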
(Counterscreens check selectivity or assay interference.)

The nature of experiment [7]: Confirmatory qHTS for small molecule stabilizers of the endoplasmic reticulum resident proteome: Secreted ER Calcium Modulated Protein (SERCaMP) assay (AID 1508628).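 Further: SH-SY5Y cells given compound 16 h then thapsigargin 100 nM for 4 h; series mostly up to about 76 µM; nearly all actives have a fitted effect of over 40% in size.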 The essentials:
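We seeded SH-SY5Y-GLuc-SERCaMP cells, added compounds (three concentrations in the primary run, eleven up to 76.6 uM in confirmation), incubated 16 h, depleted ER calcium with thapsigargin, and read luciferase 4 h later.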

The nature of experiment [8]: Cell Viability qHTS for small molecule stabilizers of the endoplasmic reticulum resident proteome (AID 1508629).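 Further: human SH-SY5Y neuroblastoma cells carrying the GLuc-SERCaMP reporter; compound exposure about 46 h in total before the viability read.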 Conditions: cell viability counter-screen, 100 nM thapsigargin for final 4 h.
A short description of experiment [9]: A High-Content qHTS Against Drug Library for the Identification of Small Molecules that Inhibit DYT1 Early Onset Primary Dystonia-Associated Cell Pathology (AID 1645839; calls by dose curve; further: series mostly up to about 46 µM). In short, it runs like this:
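In this high-content image screen, delE TorsinA mislocalization in inducible Flp-In 293 cells is scored as %pathology, with cell count serving as the counterscreen. Compound exposure lasts 48 h under tetracycline induction in reduced-serum medium.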

The target of experiment [10] is Cytochrome P450 2D6 (Homo sapiens) (UniProt P10635). The experiment in a line: Cytochrome P450 family 2 subfamily D member 6 (CYP2D6) small molecule antagonists: luciferase biochemical (cell-free) qHTS assay (AID 1645840; active means well fitted curve in the direction sought with a large enough effect in the repeat runs; an effect the other way counts as inactive or inconclusive; further: nearly all actives have a fitted effect of over 55% in size; further: potency means the concentration at half of the fitted maximal effect). In short, it runs like this:
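P450-Glo luminescent screen: recombinant CYP2D6 enzyme–proluciferin substrate mix preincubated with compound 10 min at room temperature, then NADPH regeneration added for 1 h at room temperature. Detection reagent added for 20 min; luciferin light read as relative luminescence units.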

A short description of experiment [11]: Primary qHTS for inhibitors of nuclear receptor binding SET domain protein 2 (NSD2) in an isogenic RCH-ACV NSD2 p.E1099K mutant (9B) (AID 1645876). Further: nearly all actives have a fitted effect of over 70% in size. Further: potency means the concentration at half of the fitted maximal effect.
Experiment [12] can be described thus: Primary qHTS for inhibitors of nuclear receptor binding SET domain protein 2 (NSD2) in an RCH-ACV wild type WT cells (2C) (AID 1645877). Further: nearly all actives have a fitted effect of over 70% in size. Further: potency means the concentration at half of the fitted maximal effect.
In experiment [13] the target is Calcium and integrin-binding protein 1 (Homo sapiens) (UniProt Q99828). The experiment in a line: Confirmatory qHTS for Identification of Calcium Integrin Binding Protein 1 (CIB1) Competitor (AID 1508617). Further: nearly all actives have a fitted effect of over 65% in size. Further: potency means the concentration at half of the fitted maximal effect. In short, it runs like this: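 Compounds at up to 114 uM final met 1 uM GST-tagged CIB1 for 15 min at room temperature (HEPES pH 7.4, 5 mM CaCl2). FITC-labelled alphaIIb peptide, 100 nM, added; polarization read after 15 min more.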

The target of experiment [14] is Cytochrome P450 2C9 (Homo sapiens) (UniProt P11712). The experiment in a line: Cytochrome P450 family 2 subfamily C member 9 (CYP2C9) small molecule antagonists: luciferase biochemical (cell-free) qHTS assay (AID 1645842; active means well fitted curve in the direction sought with a large enough effect in the repeat runs; an effect the other way counts as inactive or inconclusive; further: series mostly up to about 57 µM; nearly all actives have a fitted effect of over 55% in size). In short, it runs like this:
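Luminescence, after 20 min with luciferin detection reagent, reflected CYP2C9 turnover during a 1 h NADPH-driven reaction at 37C. Enzyme-substrate mix contained 0.4% bovine serum albumin and was preincubated with compound 10 min at room temperature.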

Experiment [15] is described as follows: Validation qHTS assay for inhibitors of Activation Induced Cytidine Deaminase (AID): UDG Counterscreen signal (AID 1347427). The essentials:
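Counterscreen read of UDG activity (2 U/mL, 4/3x) in the FRET deamination format with AID (1 uM, 4/3x), DJC20/DJC23 substrates (250 nM, 4x), 4 h at room temperature. NaOH stop, fluorescence at 560 ex/665 em.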

For experiment [16], the target named is Single-stranded DNA cytosine deaminase (Homo sapiens) (UniProt Q9GZX7). The experiment in a line: Validation qHTS assay for inhibitors of Activation Induced Cytidine Deaminase (AID): AID signal (AID 1347429). In short, it runs like this:
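In this coupled qHTS, AID deaminates a FRET-labelled ssDNA substrate in the presence of UDG over 4 hr at room temperature. Compounds span up to 114 uM final.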

The target in experiment [17] is Calcium and integrin-binding protein 1 (Homo sapiens) (UniProt Q99828). The experiment in a line: Validation qHTS for Identification of Calcium Integrin Binding protein 1 (CIB1) Competitor (AID 1508618). The essentials:
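CIB1-GST (1 uM final) incubated 15 min at room temperature with compounds (up to 114 uM), then FITC-labelled alphaIIb peptide (100 nM) added. FP read (Ex 480/Em 540) after 15 min, pH 7.4 buffer containing 5 mM CaCl2.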

The next experiment addresses Papain (Carica papaya) (UniProt P00784). The experiment in a line: Primary qHTS assay for inhibitors of the protease papain (AID 1645873).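 Further: papain turnover of Z-FR-AMC read as the AMC fluorescence gain over 10 min; series mostly up to about 50 µM.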
The target of experiment [18] is N-terminal Xaa-Pro-Lys N-methyltransferase 1 (Homo sapiens) (UniProt Q9BV86). The experiment in a line: Confirmatory qHTS for Inhibitors of N-terminal methyltransferase 1 (NTMT1): MTaseGlo Assay (AID 1645874).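 Further: luminescence from SAH made as NTMT1 methylates SPKRIA peptide using SAM; series mostly up to about 100 µM; nearly all actives have a fitted effect of over 65% in size.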 The essentials: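 qHTS format: NTMT1 125 nM, SAM 100 uM, peptide SPKRIA 1 uM final; 15 min compound preincubation, 30 min reaction at room temperature. MTase-Glo luminescence.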

The structures appear in SMILES notation. Values joined by “and” are separate entries in the source; they are usually repeats but may differ in a detail not shown here. Identical values can stand only once. A number with no mark means an inactive call. Inconclusive results are not listed. A call without a number means that no potency is given here. Active and inactive are the calls of the source. Unless noted, the call rests on the fitted dose curve; in most records, active means well fitted curve in the direction sought with a large enough effect; inconclusive means small, poorly fitted or top-dose-only effect, or another doubt; inactive means no such curve, though single readings can be large; an effect the other way counts as inactive or inconclusive.

Chain of Calcium and integrin-binding protein 1 (Homo sapiens) (Q99828 whole entry, looked up): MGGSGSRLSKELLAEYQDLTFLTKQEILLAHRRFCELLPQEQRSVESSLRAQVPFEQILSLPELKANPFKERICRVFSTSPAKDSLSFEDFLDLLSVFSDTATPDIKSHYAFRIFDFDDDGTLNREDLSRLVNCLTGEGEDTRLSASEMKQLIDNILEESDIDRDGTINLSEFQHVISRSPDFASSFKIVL
Chain of Cytochrome P450 2D6 (Homo sapiens) (P10635 whole entry, looked up): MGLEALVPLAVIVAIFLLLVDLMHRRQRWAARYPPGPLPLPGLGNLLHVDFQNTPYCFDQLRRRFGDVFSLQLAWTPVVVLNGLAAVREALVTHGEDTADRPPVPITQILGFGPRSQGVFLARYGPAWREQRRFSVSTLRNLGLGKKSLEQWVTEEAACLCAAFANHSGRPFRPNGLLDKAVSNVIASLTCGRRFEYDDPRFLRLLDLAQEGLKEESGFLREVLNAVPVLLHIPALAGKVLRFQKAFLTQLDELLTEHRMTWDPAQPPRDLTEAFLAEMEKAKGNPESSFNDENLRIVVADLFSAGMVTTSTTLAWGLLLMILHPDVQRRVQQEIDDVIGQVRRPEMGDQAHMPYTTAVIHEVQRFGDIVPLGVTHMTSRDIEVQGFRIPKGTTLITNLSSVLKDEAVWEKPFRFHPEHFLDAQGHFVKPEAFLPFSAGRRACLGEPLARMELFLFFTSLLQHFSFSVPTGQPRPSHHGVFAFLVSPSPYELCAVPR
Chain of Protein phosphatase 1D (Homo sapiens) (O15297 whole entry, looked up): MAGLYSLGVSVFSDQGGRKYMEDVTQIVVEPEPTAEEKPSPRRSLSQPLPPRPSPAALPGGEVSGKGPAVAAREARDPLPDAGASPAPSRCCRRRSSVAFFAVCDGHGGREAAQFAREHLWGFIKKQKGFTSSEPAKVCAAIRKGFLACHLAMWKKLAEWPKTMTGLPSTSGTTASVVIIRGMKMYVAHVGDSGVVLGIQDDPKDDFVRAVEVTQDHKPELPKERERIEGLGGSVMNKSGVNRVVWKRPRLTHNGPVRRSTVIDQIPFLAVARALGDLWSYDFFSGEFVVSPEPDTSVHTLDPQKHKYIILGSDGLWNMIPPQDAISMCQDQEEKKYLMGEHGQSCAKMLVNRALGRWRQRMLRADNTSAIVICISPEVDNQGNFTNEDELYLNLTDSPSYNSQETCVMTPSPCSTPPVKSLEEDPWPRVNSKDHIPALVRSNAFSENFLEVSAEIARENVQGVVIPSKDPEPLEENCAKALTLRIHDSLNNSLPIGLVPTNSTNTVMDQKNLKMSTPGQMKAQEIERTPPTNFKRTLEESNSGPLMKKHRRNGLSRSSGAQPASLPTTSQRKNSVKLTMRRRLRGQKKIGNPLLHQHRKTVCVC
Chain of Cytochrome P450 2C9 (Homo sapiens) (P11712 whole entry, looked up): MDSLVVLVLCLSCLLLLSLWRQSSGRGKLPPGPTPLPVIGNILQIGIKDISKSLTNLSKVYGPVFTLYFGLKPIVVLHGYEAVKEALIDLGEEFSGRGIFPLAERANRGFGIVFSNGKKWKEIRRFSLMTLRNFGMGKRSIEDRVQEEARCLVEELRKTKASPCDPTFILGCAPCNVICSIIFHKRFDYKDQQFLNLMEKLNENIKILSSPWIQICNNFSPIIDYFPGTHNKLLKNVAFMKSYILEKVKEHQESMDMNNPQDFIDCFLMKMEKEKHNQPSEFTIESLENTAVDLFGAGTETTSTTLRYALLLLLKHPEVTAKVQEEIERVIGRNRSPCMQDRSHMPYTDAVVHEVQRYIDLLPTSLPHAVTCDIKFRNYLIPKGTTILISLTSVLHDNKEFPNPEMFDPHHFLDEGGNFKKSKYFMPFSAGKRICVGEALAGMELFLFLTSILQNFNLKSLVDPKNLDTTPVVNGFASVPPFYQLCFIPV
Chain of N-terminal Xaa-Pro-Lys N-methyltransferase 1 (Homo sapiens) (Q9BV86 whole entry, looked up): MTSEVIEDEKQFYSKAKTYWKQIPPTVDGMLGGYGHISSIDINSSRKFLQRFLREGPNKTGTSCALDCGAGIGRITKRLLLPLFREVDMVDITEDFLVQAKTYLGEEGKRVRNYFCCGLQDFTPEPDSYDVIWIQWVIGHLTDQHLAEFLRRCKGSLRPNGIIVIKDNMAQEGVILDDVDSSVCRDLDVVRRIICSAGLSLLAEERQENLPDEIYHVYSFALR
Chain of Papain (Carica papaya) (P00784 whole entry, looked up): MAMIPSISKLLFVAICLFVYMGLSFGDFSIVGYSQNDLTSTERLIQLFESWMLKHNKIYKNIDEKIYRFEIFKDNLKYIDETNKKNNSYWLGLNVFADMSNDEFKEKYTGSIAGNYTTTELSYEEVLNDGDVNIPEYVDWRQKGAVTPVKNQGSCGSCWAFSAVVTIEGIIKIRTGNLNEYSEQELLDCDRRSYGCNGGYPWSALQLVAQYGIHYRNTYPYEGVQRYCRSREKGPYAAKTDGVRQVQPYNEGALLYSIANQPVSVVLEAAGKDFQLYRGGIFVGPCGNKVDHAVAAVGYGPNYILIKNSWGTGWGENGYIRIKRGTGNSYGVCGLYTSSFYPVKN
Chain of Single-stranded DNA cytosine deaminase (Homo sapiens) (Q9GZX7 whole entry, looked up): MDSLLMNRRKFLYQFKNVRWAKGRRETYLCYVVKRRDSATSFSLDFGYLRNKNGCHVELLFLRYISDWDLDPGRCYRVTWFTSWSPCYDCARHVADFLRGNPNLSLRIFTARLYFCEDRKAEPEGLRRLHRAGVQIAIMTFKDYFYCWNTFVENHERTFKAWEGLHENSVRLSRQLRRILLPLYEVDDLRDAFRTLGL

As to `CC[C@H]1CN2CCc3cc(OC)c(OC)cc3[C@H]2C[C@@H]1C[C@@H]1NCCc2cc(OC)c(OC)cc21`, in experiment [1], the result was inactive.

Take `CN(C)CC=CC(=O)Nc1cc2c(Nc3ccc(F)c(Cl)c3)ncnc2cc1O[C@H]1CCOC1`: the outcome in experiment [1] was inactive. Besides, the Potency result in experiment [2] was “inactive”.

`O=C(C=Cc1cccc(S(=O)(=O)Nc2ccccc2)c1)NO`: in experiment [1], the result was inactive.

Regarding `CC(=O)SC[C@@H](C)C(=O)N1CCC[C@H]1C(=O)N[C@@H](Cc1ccccc1)C(=O)O`, the Potency result in experiment [3], in experiment [6], in experiment [2], in experiment [9], in experiment [10] and in experiment [11] was “inactive” throughout. The Potency result in [12] was “inactive”. The molecule was classed as inactive in experiment [4], in experiment [5], in [1] and in experiment [7]. Further, the max response in [8] is 10.6%.

With `Cc1coc2c1C(=O)C(=O)c1c-2ccc2c1CCCC2(C)C`, the Potency was 39.8 µM (active) in experiment [13] and 23.9 µM (active) in [10]. For the same molecule, the outcome in [1] was inactive. Moreover, the Potency entry in experiment [2] and in [11] was “inactive” in each case.

As to `CC(C)=CCCC(C)=CCCC(C)=CCSc1ccccc1C(=O)O`, the result in experiment [1] was inactive.

Take `COc1cc2ncnc(Nc3ccc(F)c(Cl)c3)c2cc1NC(=O)C=CCN1CCCCC1`: in experiment [1], the result was inactive. Besides, in experiment [2], the Potency result is “inactive”.

As to `CCCCN1CCC(CNC(=O)c2c3n(c4ccccc24)CCCO3)CC1`, the outcome in experiment [1] was inactive. For the same molecule, in experiment [2], the Potency result is “inactive”.

For the molecule `CC(NCc1ccc2c(c1)nc(NC(=O)c1ccc(-c3cn[nH]c3)s1)n2CC(C)(C)O)C(C)(C)C` (stereo unspecified), the outcome in experiment [1] was inactive.

In the case of `CC=CC1=C(C(=O)O)N2C(=O)[C@H](NC(=O)[C@H](N)c3ccc(O)cc3)[C@@H]2SC1`, in experiment [1], the outcome was inactive. Moreover, the Potency result in [2] is “inactive”.

On to `C1=CCOCc2cc(ccc2OCCN2CCCC2)Nc2nccc(n2)-c2cccc(c2)OCC1`, for which the result in [1] was inactive. Also, the Potency entry in [2] is “inactive”.

As for `Cc1nc2ccc(CN(C)c3ccc(C(=O)N[C@@H](CCC(=O)O)C(=O)O)s3)cc2c(=O)[nH]1`, the Potency result in experiment [3], in experiment [9], in [10] and in experiment [14] was “inactive” throughout. In addition, the molecule was classed as inactive in experiment [4], in [5] and in experiment [1]. Besides, the Potency in [11] was 53.1 nM (active) and 33.2 nM (active); in experiment [12], 59.6 nM (active) and 23.5 nM (active).

In the case of `O=c1c2ccccc2nc2n1CCc1c-2[nH]c2ccccc12`, the molecule was called inactive (in experiment [15]; in experiment [16]; in experiment [5]; in [17]; in [1]; in the experiment with Papain (Carica papaya)). For the same molecule, the Potency result in [11] and in experiment [12] was “inactive” each time.

Take `CC1(C)OC2=C(C(=O)c3ccccc3C2=O)[C@H](NCc2ccccc2)[C@H]1O`: the result in [1] was inactive.

For the molecule `COc1ccc(C=Cc2cc(OC)c(OC)c(OC)c2)cc1O`, the result in experiment [1] was inactive. Also, the Potency entry in [2] is “inactive”.

Consider `OCc1ccc(-c2ccc(-c3ccc(CO)s3)o2)s1`, for which the Potency result in experiment [13] and in experiment [18] was “inactive” each time. For the same molecule, in experiment [1], the result was inactive. The Potency in [11] is 50.2 nM (active) and 934 nM (active); in experiment [12], 31.7 nM (active) and 1.32 µM (active).
